An excerpt weighted towards active compounds, which were near 6.4% of everything screened.
VP16 counter: Gal4-VP16 reporter inhibition counter-screen. Drosophila S2 Gal4-VP16 UAS-luciferase, luminescence, 20 h. Potency, µM (doses to about 53.6 µM), without a hit: at the highest dose activity, negative = inhibition, most hits filed as inhibitors. AID 2546. 310,000 tested, 3.5% active;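 further: Gal4-VP16 expression switched on by copper sulfate through the metallothionein promoter; nearly all actives have a fitted effect of over 50% in size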
KinaseGlo FLuc: Kinase-Glo luciferase inhibition (counter-screen) | Q27757 | Kinase-Glo luciferase, ATP luminescence, 8 min | Potency, µM (top dose mostly 38.3 µM), inactives show at the top dose activity change, negative = inhibition, usual class: inhibitors | 200,000 tested, 0.28% active | AID 1379; further: nearly all actives have a fitted effect of over 60% in size
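Light output from Kinase-Glo luciferase with luciferin and 10 uM ATP in 50 mM imidazole pH 7.2, KCl, MgCl2, Tween 20, BSA; compound pin-delivered, 8-min ambient incubation, then luminescence read.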
RORg inh: blocks mouse ROR gamma transcriptional activity | P51450 | Drosophila S2 Gal4-RORgamma UAS-luciferase reporter, 20 h | Potency, µM (titrated, usually from 53.6 µM), for the others: top-dose activity change, negative = inhibition, hits mostly inhibitors | 310,000 tested, 5.4% active | AID 2551; further: nearly all actives have a fitted effect of over 60% in size
Target sequence (P51450 whole entry, looked up, the tested form may be a part): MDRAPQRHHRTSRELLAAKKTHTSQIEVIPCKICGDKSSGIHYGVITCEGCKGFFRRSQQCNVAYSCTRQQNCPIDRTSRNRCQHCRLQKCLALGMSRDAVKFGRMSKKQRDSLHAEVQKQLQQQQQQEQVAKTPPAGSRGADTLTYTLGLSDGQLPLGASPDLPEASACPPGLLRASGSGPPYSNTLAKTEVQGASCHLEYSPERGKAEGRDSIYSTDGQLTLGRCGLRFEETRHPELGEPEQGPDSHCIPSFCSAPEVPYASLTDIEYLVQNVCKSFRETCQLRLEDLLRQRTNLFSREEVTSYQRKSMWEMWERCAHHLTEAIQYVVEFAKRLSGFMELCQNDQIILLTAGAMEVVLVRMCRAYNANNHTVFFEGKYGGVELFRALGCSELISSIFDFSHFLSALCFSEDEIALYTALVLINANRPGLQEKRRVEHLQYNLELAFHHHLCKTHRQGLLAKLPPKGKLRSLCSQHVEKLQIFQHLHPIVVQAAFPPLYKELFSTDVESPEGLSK
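ROR gamma transcriptional activity was tracked as Gal4-UAS luciferase output in stably transfected Drosophila Schneider cells, with compound added 1 hr before 700 uM copper sulfate induction and a 20 hr ambient-temperature incubation.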
The depositor's hits bear a star; ? = inconclusive; / = no result shown; [ ] = remark or other dose. The call rests on the fitted dose curve; in most records, active means well fitted curve in the direction sought with a large enough effect; inconclusive means small, poorly fitted or top-dose-only effect, or another doubt; inactive means no such curve, though single readings can be large; an effect the other way counts as inactive or inconclusive. On the % scale 0 is the no-effect control and ±100 the full control effect; potency means the concentration at half of the fitted maximal effect.

SMILES | VP16 counter | KinaseGlo FLuc | RORg inh
COc1ccc(/C=C2\SC(=S)N(CCCCCC(=O)Nc3cc(C)on3)C2=O)cc1OC | -10% | / | 8%
CSc1nsc(SCC(=O)Nc2ccccc2)n1 | -17% | / | 25%
COc1cc(OC)c2c(=O)c(O)c(-c3ccc(OC)c(OC)c3)oc2c1 | ? | -1% | 2.8µM*
COc1ccccc1/C=C/C(=O)NC(=S)N(C)C1CCCCC1 | 3.2µM* | -4% | ?
Cc1cc(-c2nc(-c3ccncc3)no2)ccc1[N+](=O)[O-] | 21% | / | 0%
Cc1ccccc1CNC(=O)C1CCCN(c2nnc(C)c3c(C)n(-c4ccccc4)nc23)C1 (configuration not stated) | ? | / | -17%
COc1cccc(NC(=O)CSc2nnc(NC(=O)c3ccco3)s2)c1 | 5% | / | 28%
CCOc1ccccc1NC(=S)NNS(=O)(=O)c1c(C)cc(C)cc1C | 14µM* | 0% | 10µM*
CCC(C)n1c(SCC(=O)NC(=O)c2cccn2C)nc2ccccc2c1=O (configuration not stated) | ? | 0% | 14µM*
COc1ccc(NC(=O)c2sc3nc(N4CCOCC4)c4c(c3c2N)CC(C(C)C)OC4)c(OC)c1 (configuration not stated) | -1% | / | -19%
Cc1cc(=O)[nH]c2c(N=Nc3ccc(O)cc3)c(N)nn12 | ? | -3% | ?
CC(=O)c1c(N2CCN(C)CC2)[nH]c(-c2ccccc2)nc1=S | -20% | 0% | 10µM*
CCC(=O)NC(c1ccc([N+](=O)[O-])cc1)c1c(O)ccc2ccccc12 (configuration not stated) | 11µM* | 4% | ?
CCC(C)C(NC(=O)CCC(=O)OCC(=O)[C@@]1(O)CCC2[C@@H]3CCC4=CC(=O)C=C[C@]4(C)C3[C@@H](O)C[C@@]21C)C(=O)O (some centres not stated) | 10% | / | 11%
Cc1ccc(-c2cc(C(=O)N/N=C\c3cnn(C)c3C)c3ccccc3n2)cc1C | ? | -11% | 11µM*
O=C(OCc1cncs1)c1ccccc1 | -16% | -1% | -17%
COc1cccc(-n2nnnc2S(C)(=O)=O)c1 | 5µM* | 4% | 3.2µM*
CCn1c(SCC(=O)N/N=C/c2ccc(OC)c(OC)c2)nc2ccccc21 | 0%[0.365 µM] | 0% | 21%
COC(=O)c1ccc(COC(=O)CNS(=O)(=O)c2ccc(C)cc2)cc1 | -10% | 2% | 0%
COC(=O)c1sc2nc(C)cc(C)c2c1N | -1% | -3% | -20%
Cn1cnc([N+](=O)[O-])c1Oc1cccc(O)c1 | 13µM* | 3% | -30%
Cc1nc(CN(C)C(=O)c2ccccc2OC2CCN(S(C)(=O)=O)CC2)cs1 | -11% | -1% | 28%
CC(NC(=O)[C@H](C)NC(=O)[C@@H]1CSC2c3ccccc3C(=O)N21)c1ccccc1 (some centres not stated) | 0% | / | -6%
CCOCCCn1c(=S)[nH]c2cc(C(=O)NCCc3ccccc3)ccc2c1=O | -29% | / | ?
CC1CCCCN1CCNC(=O)C1CCCN(S(=O)(=O)c2cccc3nsnc23)C1 (configuration not stated) | -19% | / | 0%
SMILES | VP16 counter | KinaseGlo FLuc | RORg inh
COc1ccc(-c2c(C3C4C=CCC(C)C4C(=O)N3Cc3ccccc3)ccc3ccccc23)cc1 (configuration not stated) | -13% | / | 41%
COc1ccc(C)cc1S(=O)(=O)N1CCC(C(=O)NCCC2=CCCCC2)CC1 | -4% | -2% | -9%
Cc1nc(N/N=C/c2ccccn2)sc1C | 0.5µM* | 8.9µM* | 0.11µM*
Cc1ccc([N+](=O)[O-])cc1NC(=S)NC(=O)C(C)(C)C | 5% | -5% | ?
CCOC(=O)c1ccc(N=Cc2c(O)c3ccccc3oc2=O)cc1 | 25% | / | -27%
COc1ccc(-c2ccc(/C=N/NC(=O)c3cccnc3)o2)c([N+](=O)[O-])c1 | ? | -1% | 20µM*
NCCc1nnc(SCc2ccc(F)cc2)o1 | -11% | -1% | -18%
COC(=O)c1c(NC(=O)COC(=O)CCc2ccc(S(=O)(=O)N3CCOCC3)cc2)sc2c1CCC2 | -8% | -3% | 19%
CCOC(=O)C1(O)CC(C)=NN1C(=O)c1cccc(Cl)c1 (configuration not stated) | ? | -2% | ?
COc1ccc(NC(=O)c2sc3ncn(CC(=O)N4CCCCC4)c(=O)c3c2C)cc1OC | 15% | / | -2%
C=C(C)CNC(=S)NNC(=O)CCn1c2ccc(Cl)cc2c2cc(Cl)ccc21 | 0.5µM* | 1% | 0.63µM*
O=C(Nc1ccc(-c2nc3ccccc3[nH]2)cc1)c1ccc(N2C(=O)CCC2=O)cc1 | -10% | 1% | -23%
Cc1cc2nc3c(=O)[nH]c(=O)nc-3n(CC(O)C(O)C(O)COP(=O)(O)O)c2cc1C (configuration not stated) | 5% | 2%[39.9 µM] | 1%
COc1ccccc1CNC(=S)NCCc1ccccc1 | ? | 2% | 2.5µM*
COc1cccc(/C=N/Nc2nn3cnnc3c3ccccc23)c1O | 2.8µM* | -5% | 1.4µM*
COc1ccc(N2CCN(C(=O)c3sc4ncn(CC(=O)N5CCCCC5C)c(=O)c4c3C)CC2)cc1 (configuration not stated) | 22µM* | / | 43%
COC(=O)/C=C1/SC(=NC(=O)c2ccc(F)cc2)NC1=O | 3% | / | 11%
N#C/C(=C\C=C\c1ccccc1)C(=O)NCc1cccnc1 | 19% | -1% | -31%
CC(NC(=O)Cn1cc(Br)c([N+](=O)[O-])n1)c1ccccc1 (configuration not stated) | -4% | / | 17%[1.91 µM]
Cc1c(Br)c(=O)oc2c(Br)c(O)ccc12 | 1% | 2% | 3%
CCCCCC1CC(=O)C=C(C)C1C(=O)OC (configuration not stated) | 2% | / | 7%
CC1CC(=O)N(CC(=O)NCc2ccccc2)c2ccccc2S1(=O)=O (configuration not stated) | -4% | / | -3%
O[C@@H]1[C@@H]2c3cc4c(cc3CN3CCC(=C[C@@H]1O)[C@H]23)OCO4 | 2.5µM* | 2%[17.1 µM] | ?
COc1ccccc1NC(=O)CSc1nnc(C2CCCCC2)n1-c1ccccc1 | 2% | / | 13%
Cc1ccc(S(=O)(=O)N2CCOCC2)cc1C(=O)NC1CCCCCC1 | -15% | / | 0%
SMILES | VP16 counter | KinaseGlo FLuc | RORg inh
COCCNC(=O)c1ccc(S(=O)(=O)N2CCCc3ccccc32)cc1 | 16µM* | / | -5%
CCOc1cc(/C=N/NC(=O)c2cccnc2)ccc1O | 2% | / | -27%
Nc1nc(SCc2ccc(Cl)cc2)ns1 | 7.1µM* | -2% | -35%
C=CCOc1ccc(/C=N/NC(=O)CN2CCCCC2)cc1OC | -3% | / | -14%
COc1ccc(CCNc2nc(C)nc3c2nnn3Cc2ccccc2)cc1 | 4% | / | 5%
COc1cc2[nH]c(=S)n(Cc3cccs3)c(=O)c2cc1OC | -15% | -1% | ?
O=c1c(-c2cc(O)c(O)c(O)c2)coc2cc(O)c(O)c(O)c12 | -12% | -4% | 0%
CC(=O)N1CCN(CC(=O)Nc2cccc(S(=O)(=O)N3CCCCCC3)c2)CC1 | 3% | 2% | -3%
N#C/C(=C(/O)CO/N=C/c1ccccc1Cl)c1nc2ccccc2[nH]1 | -2% | / | -29%
C/C(=N\Nc1nc(C)cc(-c2ccccc2)n1)c1ccccc1 | 5µM* | / | 3.5µM*

Source: PubChem BioAssay (National Center for Advancing Translational Sciences (NCATS))
